ALOX12 inh – inhibitors of human 12S-lipoxygenase ALOX12; hit rate 1.1% among 580,000; AID 1671190; Potency, µM (doses to about 108 µM), without a hit: top-dose activity change, negative = inhibition, most hits filed as inhibitors; P18054; purified 12hLO, xylenol orange hydroperoxide absorbance; further: potency means the concentration at half of the fitted maximal effect
Target sequence (P18054 whole entry, looked up): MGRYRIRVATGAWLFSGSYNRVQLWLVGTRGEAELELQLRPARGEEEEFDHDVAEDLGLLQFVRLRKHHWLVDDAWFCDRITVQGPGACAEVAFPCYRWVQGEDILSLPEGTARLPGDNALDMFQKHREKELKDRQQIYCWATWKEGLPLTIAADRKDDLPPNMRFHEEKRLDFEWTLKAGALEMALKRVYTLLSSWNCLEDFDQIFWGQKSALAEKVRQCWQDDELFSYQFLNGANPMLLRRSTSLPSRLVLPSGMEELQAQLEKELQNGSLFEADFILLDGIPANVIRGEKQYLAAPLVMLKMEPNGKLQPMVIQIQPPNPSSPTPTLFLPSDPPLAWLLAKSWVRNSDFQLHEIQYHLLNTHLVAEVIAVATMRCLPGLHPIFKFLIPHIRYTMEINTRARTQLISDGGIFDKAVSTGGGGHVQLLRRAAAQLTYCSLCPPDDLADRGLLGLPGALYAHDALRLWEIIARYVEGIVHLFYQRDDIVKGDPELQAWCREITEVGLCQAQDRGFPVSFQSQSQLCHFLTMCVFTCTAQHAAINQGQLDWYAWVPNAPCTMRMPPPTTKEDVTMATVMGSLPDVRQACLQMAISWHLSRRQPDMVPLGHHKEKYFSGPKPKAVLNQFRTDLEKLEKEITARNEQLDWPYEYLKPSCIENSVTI
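Purified human 12hLO (150 nM final) in 25 mM Hepes, 0.01% Triton X-100, pH 7.0 was preincubated 15 min at room temperature with compound. Then 40 uM arachidonic acid was added, 30 min. Hydroperoxide was read by Fe-XO absorbance ratio 573/405 nm.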
HT1080-NT tox – kills 2HG-producing HT-1080-NT fibrosarcoma cells; HT-1080-NT fibrosarcoma viability, CellTiter-Glo ATP luminescence, 48 h; Potency, µM (doses to about 46.1 µM), inactives show top-dose activity, negative = less viability, actives largely listed as cytotoxic; hit rate 1.6% among 360,000;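 further: NT is the 2HG producing partner of a matched IDH1 knockdown line; potency means the concentration at half of the fitted maximal effect; 0% = DMSO-treated cells and -100% = media-only wells without cells; nearly all actives have a fitted effect of over 55% in size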
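Luminescent CellTiter-Glo readout after 48 hours of compound exposure at 37 degrees C defined viability of HT-1080-NT cells. Activity was normalized to DMSO wells and cell-free media wells; concentration-response curves were fitted and assigned curve classes.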
DT40 TDP1 no CPT – qHTS for Inhibitors of human tyrosyl-DNA phosphodiesterase 1 (TDP1): qHTS in cells in absence of CPT. DT40 Tdp1-/- hTDP1 cells, no CPT, ATP luminescence, 48 h. Potency, µM (doses to about 46.2 µM), inactives show at the highest dose activity change, negative = growth inhibition, hits mostly inhibitors. hit rate 15% among 420,000. AID 686978, 2013; further: potency means the concentration at half of the fitted maximal effect; nearly all actives have a fitted effect of over 55% in size
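Compound effects on proliferation are scored in DT40 Tdp1-/-;hTDP1 cells in the absence of CPT. ATP levels (CellTiter-Glo luminescence) are recorded after a ≥48 hr, 37 °C incubation.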
TDP1 cell CPT – growth inhibition of DT40 Tdp1-/-;hTDP1 cells with camptothecin (screen for TDP1 inhibitors) | chicken DT40 Tdp1-/-;hTDP1 cells + 20 nM CPT, ATP luminescence, 48 h | Potency, µM (highest dose often 46.2 µM), for the others: at the top dose activity change, negative = growth inhibition, actives largely listed as inhibitors | hit rate 12% among 420,000 | AID 686979; further: potency means the concentration at half of the fitted maximal effect; nearly all actives have a fitted effect of over 55% in size
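Chicken DT40 Tdp1-/- cells complemented with human TDP1, 400 cells/well, exposed to compounds plus 20 nM camptothecin for at least 48 h at 37 C; viability read as ATP content by CellTiter-Glo luminescence.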
IL1B secr inh – inflammasome signaling inhibition, IL-1 beta readout; hit rate 4.7% among 360,000; THP-1 LPS/ATP IL-1B secretion, AlphaLISA, 16 h; stronger effect = lower value; activity change, % at 57.5 µM; in the data active means activity change below about -50%; inconclusive means mostly about -30% to -49%
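THP-1 cells pretreated 1 hr with compounds (up to 57.5 uM final), then stimulated with LPS (250 ng/mL final) plus ATP (1.25 mM final); secreted IL-1B measured by AlphaLISA after 16 hr, decreased signal indicating inhibition.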
HT1080 IDH1KD tx – HT-1080 IDH1 knockdown cell toxicity (counter line). AID 686971. Potency, µM (highest dose often 46.1 µM), for inactives: top-dose activity, negative = toxicity, hits mostly cytotoxic. hit rate 2% among 360,000. HT-1080 IDH1 knockdown viability, ATP luminescence, 48 h;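 further: potency means the concentration at half of the fitted maximal effect; 0% = DMSO wells and -100% = cell-free medium wells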
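Viability of IDH1-knockdown HT-1080 fibrosarcoma cells was assessed by CellTiter-Glo after 48 h at 37 °C with titrated compound; concentration-effect curves were classified by fit quality and response size.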
Active calls of the source: *; i = inactive; u = inconclusive; x = no result shown; [ ] = another dose, or the depositor's remark. Many of the other results were omitted from the sample, so hits are more common in it than they were. Unless noted, the call rests on the fitted dose curve; in most records, active means well fitted curve in the direction sought with a large enough effect; inconclusive means small, poorly fitted or top-dose-only effect, or another doubt; inactive means no such curve, though single readings can be large; an effect the other way counts as inactive or inconclusive. Unless noted, on the % scale 0 is the no-effect control and ±100 the full control effect.

SMILES	ALOX12 inh	HT1080-NT tox	DT40 TDP1 no CPT	TDP1 cell CPT	IL1B secr inh	HT1080 IDH1KD tx
COc1ccc(OCc2nnc(SCC(=O)Nc3ccccc3Cl)o2)cc1	-6.7%	21.2%	1.3%	13.0%	9.4	17.1%
CCc1cccc(NC(=S)N(CCOC)C(C)c2ccco2)c1 (configuration not stated)	-2.2%	-2.0%	u	u	11.3	-5.7%
CC(=O)NC(Cc1ccc(Cl)cc1)C(=O)NCC(N)C(=O)c1ccccc1 (configuration not stated)	x	8.8%	u	15.8µM*	x	9.8%
NC(=O)[C@@H]1CCCN1c1ccc(-c2nc(Cc3ccccc3)no2)cn1	-15.0%	x	x	x	x	x
COc1cc(-c2noc(C)c2C(=O)N[C@@H](CO)Cc2ccccc2)cc(OC)c1OC	7.7%	5.0%	u	u	17.0	6.7%
CN1CCc2c(sc(NC(=O)c3ccc(C(=O)c4ccccc4)cc3)c2C(N)=O)C1	u	-24.2%	5.5%	-1.5%	0.0	-19.8%
Cc1ccsc1CN1C[C@@H](NC(=O)c2cccnc2)C[C@H]1CO	1.5%	x	x	x	x	x
Cc1ccc(C)c(-c2nn(CC(O)COCc3ccccc3)c(=O)c3ccccc23)c1 (configuration not stated)	5.4%	x	x	x	x	x
COc1ccc(N2CCN(C(=O)c3ccc(NS(=O)(=O)c4cccc(F)c4)cc3)CC2)cc1	-25.1%	-6.2%	u	u	-3.6	-23.6%
O=C(O)c1ccc(-c2ccccc2Cl)o1	0.0%	-9.9%	-16.8%	-12.0%	-6.1	-5.7%
COc1ccc(OCc2nc(C)c(CCO)c(=O)n2CC(=O)Nc2cccc(C)c2C)cc1	-13.1%	x	x	x	x	x
Cc1cc(C)n2ncc(C(=O)NCc3cc4n(n3)CCN(C(=O)N(C)C)C4)c2n1	12.7%	x	x	x	x	x
N#Cc1ccc(-c2ccccc2)nc1SCCN1CCOCC1	-17.9%	-1.6%	u	-29.6%	-75.3*	-19.2%
C#CCOc1ccc(/C=C(/C#N)c2ccc(Cl)cc2)cc1I	-5.5%	x	x	x	x	x
COc1cc(CN2C[C@@H](CO)O[C@@H](n3cnc4c(N5CCN(c6ccccc6)CC5)ncnc43)C2)cc(OC)c1OC	-3.9%	-3.1%	14.6µM*	18.4µM*	-7.7	0.0%
O=[N+]([O-])c1ccc(SCCc2ccncc2)cc1	u	3.7%	20.6µM*	u	-4.9	2.0%
COc1ccc(NC(=O)C2CCN(S(=O)(=O)c3ccc4c(c3)NC(=O)C(C)S4)CC2)cc1 (configuration not stated)	-0.3%	u	u	u	44.0	u
Cn1nc(-c2ccc(N3CCOCC3)c(NS(=O)(=O)c3ccc(Cl)cc3)c2)c2ccccc2c1=O	0.1%	u	25.9µM*	18.4µM*	8.6	18.4µM*
CCn1nccc1C(=O)N1CCC(N2CC(OCCOC)C23CCCCC3)CC1 (configuration not stated)	10.0%	x	x	x	x	x
Cc1cccc(Nc2nc(C)c(C(=O)N(C)C)s2)c1	11.2%	x	x	x	x	x
COc1ccc(Cl)cc1N(CC(=O)N1CCN(C)CC1)S(=O)(=O)c1ccccc1	44.6%	x	x	x	x	x
Cc1ccc(NC(=O)C2CC(=O)N(C(C)C)C2)cc1Cl (configuration not stated)	-2.2%	0.7%	1.5%	-28.7%	0.1	-0.5%
CN(C)S(=O)(=O)c1ccc(-c2nc(C#N)c(N3CCN(c4cccc(Cl)c4)CC3)o2)cc1	-40.4%	x	x	x	x	x
COC(=O)[C@@H](N)Cc1ccc(O)c(O)c1	u	2.1%	u	26.6µM*	45.1	7.7%
CCCCNC(=O)C1c2ccccc2OCC(=O)N1Cc1cccnc1 (configuration not stated)	-0.8%	17.6%	-23.0%	5.0%	11.3	12.0%
SMILES	ALOX12 inh	HT1080-NT tox	DT40 TDP1 no CPT	TDP1 cell CPT	IL1B secr inh	HT1080 IDH1KD tx
COc1ccc(CCNC(=O)Nc2nc(C(N)CCc3ccccc3)cs2)cc1OC (configuration not stated)	4.1%	16.4µM*	u	u	u	u
Cc1nc(NC(=O)CNC(=O)c2ccoc2)sc1C	31.4%	x	x	x	x	x
COc1ccc(NC(=O)CC2C(=O)N(c3cccc(OC)c3)C(=O)N2CCc2cccs2)cc1 (configuration not stated)	8.1%	x	20.6µM*	u	x	x
COc1ccccc1CCC(=O)Nc1nc2ccccc2[nH]1	97.9%[57.4 µM]	-8.1%	4.11µM*	5.8µM*	-1.0	u
Cc1nn(CCC(=O)Nc2ccc(F)cc2)c(C)c1S(=O)(=O)N1CCC(C)CC1	-4.2%	x	x	x	x	x
COc1ccc(C(C(=O)NC2CCCC2)N(C(=O)c2snc(-c3ccc(F)cc3)c2N)c2cccc(F)c2)cc1 (configuration not stated)	-15.7%	-1.6%	7.31µM*	6.51µM*	39.8	0.0%
O=C1CC(c2ccco2)Cc2[nH]c(=O)c(C(=O)Nc3ccccc3)cc21 (configuration not stated)	x	x	10µM*	u	x	x
COc1ccc2c(C)c(CCC(=O)NCc3ccc(Cl)cc3)c(=O)oc2c1C	-25.1%	x	u	-22.1%	x	x
COc1ccccc1C1CC(c2cccs2)=NN1C(=O)CCC(=O)O (configuration not stated)	3.5%	9.6%	-5.4%	-28.7%	34.3	17.0%
O=C(c1n[nH]c(=O)c2ccccc12)N1CCC(CCc2ccccc2)CC1	14.8%	x	x	x	x	x
COc1ccccc1-c1sc2cc3c(cc2c1C#CC1(O)CCCCC1)OCO3	-26.9%	-6.7%	u	u	-29.4	-5.7%
COC(=O)c1ccc(OCC(O)CN(CC(C)C)CC(C)C)cc1 (configuration not stated)	0.0%	-8.4%	29.1µM*	u	10.1	-10.2%
CC(=O)NC1C(=O)N(CCN2CCOCC2)c2ccc(Br)cc21 (configuration not stated)	31.6µM*	1.6%	-14.8%	-18.5%	5.7	1.0%
Cc1cccc(-n2c(C)nc3cc(C(=O)NCCC4=CCCCC4)ccc32)c1	-12.5%	x	u	14.6µM*	x	x
O=C(NCCc1ccccn1)c1cccc(S(=O)(=O)N2CCc3ccccc32)c1	-2.4%	-8.2%	u	u	11.0	-13.0%
CCCCCCCCCCOC(=O)Cn1c(COc2cccc(C)c2)[n+](C)c2ccccc21	u	u	4.61µM*	7.31µM*	-96.5*	u
CCN(CC)Cc1cnc2c(C(=O)NC3CCCN(C(C)=O)C3)cnn2c1 (configuration not stated)	-5.0%	x	x	x	x	x
Cc1scc(-c2n[nH]c(=S)n2C(C)c2ccccc2)c1C (configuration not stated)	u	8.4%	16.4µM*	u	8.2	3.3%
CC(C)(C)C(=O)NCCN1C(=O)S/C(=C\c2ccc([N+](=O)[O-])cc2)C1=O	-1.0%	-23.2%	23.1µM*	u	-73.0*	-19.0%
COC(=O)c1ccc(OCC(O)Cn2cnc3cc(C)c(C)cc32)cc1 (configuration not stated)	5.4%	x	9.2µM*	u	x	x

Screens deposited in PubChem by National Center for Advancing Translational Sciences (NCATS).
